Among the data in PubChem BioAssay (EPA / NIEHS) are outcome and AC50 values, retold here.

Values joined by “and” are separate entries in the source; they are usually repeats but may differ in a detail not shown here. Equal entries are not always repeated. The source holds several records for some structures; these can differ, active in one and inactive in another. Active and inactive are the calls of the source. Rule for the calls: active = hit-call score of the fitted dose curve at least 0.9, where 1 is the maximum; inactive = score below 0.9.

Read-out in this assay: Monocyte Chemoattractant Protein-1 (MCP1), CCL2 (gene 6347)
The assay is described as follows: BSK_SAg_MCP1: BioMAP Diversity Plus: SAg Assay for Monocyte Chemoattractant Protein-1 (MCP1) Biomarker Activity (AID 2283090). Particulars: primary human HUVEC with PBMC; actives raise or lower the signal. As for the experimental part: BSK_SAg is a cell-based, multiplexed-readout assay that uses umbilical vein endothelium and peripheral blood mononuclear cells, a human vascular primary cell co-culture, with measurements taken at 24 hours after chemical dosing in a 96-well plate.BSK_SAg_MCP1 is an assay component measured in the BSK_SAg assay. It measures MCP-1 antibody related to regulation of gene expression using ELISA technology.Data from the assay component BSK_SAg_MCP1 was analyzed into 1 assay endpoint. This assay endpoint, BSK_SAg_MCP1, was analyzed with bidirectional fitting relative to DMSO as the negative control and baseline of activity. Using a type of binding reporter, gain or loss-of-signal activity can be used to understand changes in the signaling as they relate to the gene CCL2. Furthermore, this assay endpoint can be referred to as a primary readout, because this assay has produced multiple assay endpoints where this one serves a signaling function. To generalize the intended target to other relatable targets, this assay endpoint is annotated to the cytokine intended target family, where the subfamily is chemotactic factor.
The levels of cell surface (or secreted, indicated by the prefix "s") biomarker endpoints were measured by ELISA. Overt cytotoxicity to cells in confluent adherent cultures (all systems other than the BT system) was assessed by measuring total protein levels using sulforhodamine B (SRB) staining in parallel cultures at the time of biomarker measurements, indicated as SRB endpoints. For proliferation assays for adherent cell types, individual cell types are cultured at sub-confluence and relative cell numbers quantified by SRB staining at time points optimized for each system (48 h: 3C and CASM3C systems; 72 h: BT and HDF3CGF systems; 96 h: SAg system). SRB was performed by staining cells with 0.1% SRB after fixation with 10% TCA and reading wells at 560 nm.Viability and proliferation of PBMC (T cells) was quantified by Alamar Blue reduction for the SAg and BT systems. For PBMC viability (referred to as PBMC Cytotoxicity within the assay endpoint names), cells were plated (75,000/well in a 96-well plate) and then chemical samples added for 1 h before addition of activators, SEB and TSST-1 (20 ng/mL final concentration each). Cells were incubated for 90 h. Then, Alamar Blue (20 uL/well) (Invitrogen, Cat DAL1100) was added for 6 h, and the plates were read with a fluorescence microplate reader at 546/580 nm (excitation/emission). For PBMC proliferation, cells were plated and activated as above but incubated for only 16 h prior to addition of Alamar Blue. Plates were read after 6 h.
Consider `c1cc2c3c(cccc3c1)CC2`, for which the outcome was inactive. Turning to `c1ccc2c(c1)Nc1ccccc1S2`, the result was inactive. For the compound `CCNc1nc(Cl)nc(NC(C)(C)C)n1`, the AC50 is 6.26 µM (active).

With `Cc1ccc(N)cc1N`, the outcome was inactive. On to `Cc1ccc(O)cc1C`, for which the result was inactive. Regarding `CCN(CC)c1ccccc1`, the result was inactive.

`O=S1(=O)OCC2C(CO1)C1(Cl)C(Cl)=C(Cl)C2(Cl)C1(Cl)Cl` (stereo not given): the outcome was inactive. Same read-out and setting: for `CCOc1ccc(C(C)(C)COCc2cccc(Oc3ccccc3)c2)cc1` the value was “inactive”; for `CC(C)(C)c1ccc(O)cc1`, “inactive”. Turning to `OCC(F)(F)OC(F)(F)C(F)(F)OC(F)(F)C(F)(F)OC(F)(F)CO`, the AC50 was 10.3 µM (active) and the outcome was inactive. On to `NC(=O)C(F)(F)C(F)(F)F`, for which the outcome was inactive.

As for `CCOS(=O)(=O)OCC`, the outcome was inactive. As for `O=C(O)C(Cl)Cl`, the outcome was inactive. Turning to `O=S(=O)(F)C(F)(F)C(F)(F)C(F)(F)C(F)(F)C(F)(F)C(F)(F)C(F)(F)C(F)(F)F`, the outcome was inactive. For `O=C(O)C(F)(F)OC(F)(F)C(F)(F)OC(F)(F)C(=O)O`, the outcome was inactive. For the compound `O=P(Oc1ccccc1)(Oc1ccccc1)Oc1ccccc1`, the AC50 is 29 µM (active). Turning to `N#Cc1cc([N+](=O)[O-])ccc1N`, the result was inactive. With `COP(N)(=S)OC`, the result was inactive.

Regarding `CCOP(=S)(OCC)SCS(=O)(=O)CC`, the outcome was inactive. Still for that read-out and setting: for `CCOP(=S)(S)OCC` the value was “inactive”; for `O=C(O)C(F)(F)OC(F)(F)C(F)(F)OC(F)(F)F`, “inactive”; for `Nc1cc2c3c(c1)C(c1ccccc1)=N[C@@H](NC(=O)c1cccnc1)C(=O)N3CC2`, “inactive”. As for `CCCCC(CC)COC(=O)c1c(Br)c(Br)c(Br)c(Br)c1C(=O)OCC(CC)CCCC` (stereo not given), the result was inactive. Still for that read-out and setting: the value for `OCC1CO1` (stereo not given) was “inactive”; that for `Cc1c([N+](=O)[O-])cc2c(c1[N+](=O)[O-])C(C)(C)CC2(C)C` was “inactive”; that for `CCC1(c2ccccc2)C(=O)N=C(O)NC1=O` (stereo not given) was “inactive”. Same read-out and setting: the value for `COCCOCCO` was “inactive”; that for `Nc1ccc(Cl)cc1` was “inactive”. In the case of `ClC(Cl)=C(c1ccc(Cl)cc1)c1ccccc1Cl`, the AC50 was 25.9 µM (active). For `ClC1=C(Cl)C2(Cl)C3C(Cl)C(Cl)CC3C1(Cl)C2(Cl)Cl` (stereo not given), the AC50 was 33.6 µM (active). As to `CC(C)(C)OOC(C)(C)C`, the outcome was inactive. In the case of `CCOP(=S)(OCC)SCSc1ccc(Cl)cc1`, the AC50 was 20 µM (active).

Consider `FC(F)(F)C(F)(C(F)(F)F)C(F)(F)C(F)(F)CC1CO1` (stereo not given), for which the outcome was inactive. On to `O=C(O)C1C(C(=O)O)C2(Cl)C(Cl)=C(Cl)C1(Cl)C2(Cl)Cl` (stereo not given), for which the outcome was inactive. For the compound `C=CC(=O)OCC(F)(F)C(F)F`, the AC50 is 34.3 µM (active) and 20.4 µM (active). Same read-out and setting: the value for `OCC(F)(F)OC(F)(F)C(F)(F)OC(F)(F)C(F)(F)OC(F)(F)F` was 45.9 µM (active) and 24.8 µM (active).

In the case of `ClC(Cl)c1ccccc1`, the result was inactive. Consider `CC(C)(C)c1ccccc1OP(=O)(Oc1ccccc1)Oc1ccccc1`, for which the AC50 is 27.7 µM (active). In the case of `[N-]=[N+]=[N-]`, the outcome was inactive.
